A short description of test [1]: yeast TOR pathway RPL19A-GFP modulators, primary screen, cell-based, S. cerevisiae, multiplex flow cytometry (AID 1862; in the data active means percent of DMSO control GFP below about 86%;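 further: lower values mimic rapamycin by blocking the RPL19A rise seen in DMSO cells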). The following applies: S. cerevisiae RPL19A-GFP strain, flow cytometry fluorescence, 3 h; at 10 µM; stronger effect = lower value.
Test [2] in a line: modulators of MEP2-GFP levels in yeast, primary screen, S. cerevisiae, multiplex flow cytometry (AID 1867;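 active means GFP response, as percent of the DMSO control, above the screen-wide mean plus 3 SD, about 139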;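 further: median GFP channel fluorescence of barcode-gated MEP2-GFP cells measured by flow cytometry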). The following applies: S. cerevisiae MEP2-GFP strain, 3 h, at 10 µM, stronger effect = higher value, 100% means same as DMSO wells.
Test [3] is described as follows: modulators of CIT2-GFP expression in yeast, primary screen, S. cerevisiae, GFP fusion, multiplex flow cytometry (AID 1870;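 active means percent response above a set limit, the screen-wide mean plus 3 SD, cut at about 130% in these data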;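 further: barcoded CIT2-GFP strain pooled with four other GFP strains with rapamycin as positive control; median GFP fluorescence per well over plate mean of DMSO wells so 100% = DMSO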). The following applies: 3 h, at 10 µM, stronger effect = higher value.
Test [4] can be described thus: modulators of LAP4-GFP expression in yeast, primary screen, S. cerevisiae, multiplex flow cytometry (AID 1873;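 active means GFP signal, as percent of the solvent control, above the screen mean plus 3 SD, about 149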). The following applies: 3 h, at 10 µM, stronger effect = higher value.
Test [5] can be described thus: modulators of AGP1-GFP expression in yeast TOR pathway, primary screen, cell-based, multiplex flow cytometry, S. cerevisiae (AID 1887;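 active means GFP signal above the screen-wide mean plus 3 SD, that is over about 124.5% of the solvent control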;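 further: AGP1-GFP fusion strain of S. cerevisiae within a five-strain barcoded multiplex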). The following applies: 3 h, at 10 µM, stronger effect = higher value.
Test [6] can be described thus: inhibitors of CD8+ T cell-vesicle binding, pilot screen, LFA-1/ICAM-1 modulator project, MLPCN validation set, flow cytometry (AID 2523;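 active means response below a set limit, under 55% cells CD8-positive and vesicle-bound, and CD8 cells' 90th-percentile brightness under 279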;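 on vesicle binding response: mean PE anti-B7-1 fluorescence of CD8+ cells relative to row control; 100% = QL9-loaded vesicles with DMSO vehicle in the same plate row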). Particulars: 2C mouse CD8+ T cells, at 7 µM, stronger effect = lower value; double positive events: measured here: CD8+/vesicle+ event percentage.
Test [7] deals with Integrin beta-1 (Homo sapiens) + Integrin alpha-4 (Homo sapiens) (UniProt P13612+P05556). In words: inhibition of HUTS-21 binding to VLA-4, pilot screen, VLA-4 allosteric modulator project, U937 cells, HUTS-21 mAb, flow cytometry, validation set (AID 2674;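 active means inhibition above 50%, about 3 SD of the validation set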;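 further: antibody binding induced by the VLA-4 ligand LDV present at three times its Kd; 0% = LDV ligand with antibody and no compound and 100% = antibody without LDV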). Particulars: HUTS-21 LIBS mAb binding, at 6.7 µM, stronger effect = higher value, binding induced by LDV ligand.
Sequence of Integrin beta-1 (Homo sapiens) + Integrin alpha-4 (Homo sapiens) (P05556 whole entry, looked up): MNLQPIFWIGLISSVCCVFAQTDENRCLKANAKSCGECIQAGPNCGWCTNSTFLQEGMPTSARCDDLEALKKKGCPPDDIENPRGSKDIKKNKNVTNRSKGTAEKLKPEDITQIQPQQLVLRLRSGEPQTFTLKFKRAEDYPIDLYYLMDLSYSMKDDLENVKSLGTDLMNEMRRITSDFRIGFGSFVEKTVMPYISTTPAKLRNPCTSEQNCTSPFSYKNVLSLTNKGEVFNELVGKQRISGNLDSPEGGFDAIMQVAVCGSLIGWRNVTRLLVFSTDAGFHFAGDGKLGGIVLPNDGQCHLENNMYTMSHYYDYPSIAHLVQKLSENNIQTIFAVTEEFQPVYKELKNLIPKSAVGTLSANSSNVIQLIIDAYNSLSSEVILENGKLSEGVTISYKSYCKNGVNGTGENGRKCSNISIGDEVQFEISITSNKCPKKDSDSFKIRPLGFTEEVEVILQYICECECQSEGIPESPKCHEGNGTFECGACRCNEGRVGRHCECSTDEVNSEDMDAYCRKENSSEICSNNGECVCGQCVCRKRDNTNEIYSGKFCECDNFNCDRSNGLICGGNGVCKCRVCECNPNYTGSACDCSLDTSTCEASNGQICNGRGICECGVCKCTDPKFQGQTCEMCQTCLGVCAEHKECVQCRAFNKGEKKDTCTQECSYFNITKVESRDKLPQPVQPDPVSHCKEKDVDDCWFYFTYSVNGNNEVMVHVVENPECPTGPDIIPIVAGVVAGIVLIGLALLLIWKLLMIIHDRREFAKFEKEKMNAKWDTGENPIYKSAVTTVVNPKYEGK
Sequence of Integrin beta-1 (Homo sapiens) + Integrin alpha-4 (Homo sapiens) (P13612 whole entry, looked up): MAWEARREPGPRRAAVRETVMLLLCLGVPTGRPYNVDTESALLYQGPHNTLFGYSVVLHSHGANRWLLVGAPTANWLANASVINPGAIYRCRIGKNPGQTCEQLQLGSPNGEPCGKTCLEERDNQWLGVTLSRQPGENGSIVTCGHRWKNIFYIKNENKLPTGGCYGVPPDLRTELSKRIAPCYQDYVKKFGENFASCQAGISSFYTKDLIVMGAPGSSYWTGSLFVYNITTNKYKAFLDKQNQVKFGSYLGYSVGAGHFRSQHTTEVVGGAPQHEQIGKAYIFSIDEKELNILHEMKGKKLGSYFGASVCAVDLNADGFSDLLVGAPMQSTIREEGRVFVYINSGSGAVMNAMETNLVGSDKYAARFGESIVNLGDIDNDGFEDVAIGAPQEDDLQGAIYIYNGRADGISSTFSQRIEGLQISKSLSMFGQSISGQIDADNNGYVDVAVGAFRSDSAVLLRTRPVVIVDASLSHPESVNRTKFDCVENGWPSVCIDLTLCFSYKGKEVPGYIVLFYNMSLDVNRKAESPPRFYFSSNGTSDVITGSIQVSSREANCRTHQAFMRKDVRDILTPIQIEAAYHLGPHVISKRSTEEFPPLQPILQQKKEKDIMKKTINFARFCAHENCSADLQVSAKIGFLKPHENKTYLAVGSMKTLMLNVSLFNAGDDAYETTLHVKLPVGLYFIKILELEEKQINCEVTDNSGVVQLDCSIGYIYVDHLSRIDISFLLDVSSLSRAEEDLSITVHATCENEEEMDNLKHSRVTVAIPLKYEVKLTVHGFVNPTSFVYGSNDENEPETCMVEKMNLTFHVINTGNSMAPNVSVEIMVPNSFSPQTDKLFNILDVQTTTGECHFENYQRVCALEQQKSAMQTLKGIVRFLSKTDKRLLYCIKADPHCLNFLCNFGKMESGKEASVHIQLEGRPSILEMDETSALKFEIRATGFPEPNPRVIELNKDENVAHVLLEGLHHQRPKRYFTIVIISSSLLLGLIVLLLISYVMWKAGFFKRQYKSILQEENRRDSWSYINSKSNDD
Test [8] is described as follows: superoxide lowering in aged yeast cells, pilot screen, validation compound set (AID 2706;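 active means superoxide response below 65% of plate, a cut near 3 SD across the whole screen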;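 further: yeast exposed to compound for one week at 30 degrees C before staining; 100% = mean of all compound wells on the same plate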). Particulars: S. cerevisiae aging, superoxide DHE fluorescence; at 10 µM, stronger effect = lower value.
The target of test [9] is Beta-adrenergic receptor kinase 1 (Homo sapiens) (UniProt P25098). In words: GRK2 binders displacing RNA aptamer, biochemical, validation, human GRK2, bead flow cytometry (AID 488806;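 active means aptamer binding inhibition above 30%, about 3 SD of noise from non-fluorescent compounds; inactive means inhibition at or below 30%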). Particulars: bead-bound GRK2, FAM-aptamer displacement, at 10 µM, stronger effect = higher value.
Sequence of Beta-adrenergic receptor kinase 1 (Homo sapiens) (P25098 whole entry, looked up): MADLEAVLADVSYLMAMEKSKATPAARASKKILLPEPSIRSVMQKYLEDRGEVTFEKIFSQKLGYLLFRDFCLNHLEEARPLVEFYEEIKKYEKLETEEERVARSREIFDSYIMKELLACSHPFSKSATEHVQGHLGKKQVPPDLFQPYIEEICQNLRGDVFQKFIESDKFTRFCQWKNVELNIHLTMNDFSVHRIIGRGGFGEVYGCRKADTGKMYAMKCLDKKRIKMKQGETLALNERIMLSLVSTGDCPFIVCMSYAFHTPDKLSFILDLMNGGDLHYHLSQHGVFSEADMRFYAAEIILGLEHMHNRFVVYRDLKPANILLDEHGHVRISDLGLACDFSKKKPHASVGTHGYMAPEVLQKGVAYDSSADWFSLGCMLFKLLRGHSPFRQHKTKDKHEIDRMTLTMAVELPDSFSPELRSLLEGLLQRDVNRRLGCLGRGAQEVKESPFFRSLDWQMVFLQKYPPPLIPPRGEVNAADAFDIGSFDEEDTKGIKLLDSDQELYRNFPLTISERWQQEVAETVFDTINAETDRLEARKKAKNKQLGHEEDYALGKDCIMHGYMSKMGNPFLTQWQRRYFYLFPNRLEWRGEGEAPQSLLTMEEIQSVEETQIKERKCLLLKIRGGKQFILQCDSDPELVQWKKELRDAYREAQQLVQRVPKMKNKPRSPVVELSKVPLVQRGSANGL
Test [10] concerns the target AP-2 complex subunit beta (Homo sapiens) (UniProt P63010). Put plainly: inhibitors of arrestin peptide binding to AP2, pilot screen, biochemical, validation set, GST-AP2 beads, flow cytometry (AID 504541;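 active means inhibition above 54%, about 3 SD of non-fluorescent compounds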;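 further: AP2 carries R879A mutation and is captured from E. coli lysate; bead-bound FITC arrestin peptide fluorescence measuring arrestin peptide binding to AP2; 0% = DMSO wells and 100% = excess unlabeled arrestin peptide control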). Particulars: FITC arrestin peptide, at 10 µM, stronger effect = higher value, AP2 beta2 appendage fragment, R879A mutant.
A short description of test [11]: yeast V-ATPase proton transport modulators, S. cerevisiae, pHLuorin, HTS validation (AID 504600; in the data active means response above about 15%;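 further: plate controls were DMSO for no effect and reference compound for full effect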). The following applies: S. cerevisiae pHLuorin cytosolic pH, at 10 µM, stronger effect = higher value.
For test [12], the system named is anti-desmoglein-3 scFv antibody binding to human DSG3. In words: inhibitors of anti-DSG3 scFv binding to DSG3, pilot screen, biochemical, validation compound set, bead-based, flow cytometry (AID 588368).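 Further: signal is the median channel fluorescence of bead-bound GFP antibody.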 Particulars: Protein G beads, DSG3-Fc, scFv-GFP binding, at 10 µM, stronger effect = lower value.
Test [13] can be described thus: inhibitors of fungal efflux pumps CDR1, CDR2, MDR1, pilot screen, validation compound set, multiplex, phenotypic (AID 588506;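 active means efflux inhibition above 0.42, the validation set average plus 4 SD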;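 further: Nile Red retained in cells so higher fluorescence means more efflux inhibition; 0 = negative control wells and 1 = enniatin B 25 µM full block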). The following applies: S. cerevisiae pump-expressing triplex, Nile Red efflux flow cytometry; at 10 µM; stronger effect = higher value; the pumps come from Candida albicans.
Test [14] deals with ATP-binding cassette sub-family B member 6 (Homo sapiens) (UniProt Q9NP58). In words: ABCB6 transporter inhibitors, pilot screen, K562-ABCB6 cells, flow cytometry, validation set (AID 588550;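 active means inhibition above the screen-wide mean plus 3 SD, about 51%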;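 further: 0% = DMSO wells and 100% = benzethonium chloride 70 µM positive control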). The following applies: K562-ABCB6 porphyrin accumulation, 1 h, at 10 µM, stronger effect = higher value.
Sequence of ATP-binding cassette sub-family B member 6 (Homo sapiens) (Q9NP58 whole entry, looked up): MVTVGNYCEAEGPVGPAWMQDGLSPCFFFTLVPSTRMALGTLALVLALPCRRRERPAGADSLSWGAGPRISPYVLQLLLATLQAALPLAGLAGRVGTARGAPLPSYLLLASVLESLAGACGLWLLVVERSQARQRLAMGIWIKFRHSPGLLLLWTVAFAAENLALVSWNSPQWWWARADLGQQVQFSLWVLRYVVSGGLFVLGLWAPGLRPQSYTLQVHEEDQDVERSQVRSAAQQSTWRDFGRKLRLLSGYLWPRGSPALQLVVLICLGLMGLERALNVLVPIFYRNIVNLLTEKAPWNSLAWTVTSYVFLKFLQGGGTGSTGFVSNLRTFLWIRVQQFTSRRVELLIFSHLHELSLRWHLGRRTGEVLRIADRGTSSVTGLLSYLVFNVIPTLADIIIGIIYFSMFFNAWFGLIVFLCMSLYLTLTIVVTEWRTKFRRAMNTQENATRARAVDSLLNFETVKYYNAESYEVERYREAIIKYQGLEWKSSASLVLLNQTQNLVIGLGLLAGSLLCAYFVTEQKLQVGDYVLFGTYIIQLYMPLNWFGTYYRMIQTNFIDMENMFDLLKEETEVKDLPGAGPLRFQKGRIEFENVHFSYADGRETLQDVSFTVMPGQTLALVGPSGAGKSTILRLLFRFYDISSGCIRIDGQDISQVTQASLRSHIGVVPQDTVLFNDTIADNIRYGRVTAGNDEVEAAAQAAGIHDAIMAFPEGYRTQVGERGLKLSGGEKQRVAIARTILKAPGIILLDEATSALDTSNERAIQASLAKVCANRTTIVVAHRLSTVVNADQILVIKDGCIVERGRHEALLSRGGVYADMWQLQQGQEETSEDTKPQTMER
The nature of test [15]: promoters of myeloid differentiation in arrested cells, primary screen, cell-based, GFP/MAC1 double positive, flow cytometry, validation set (AID 588685;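 active means differentiation response of at least 50%, scaled between solvent and reference control, from cells with both markers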;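 further: compound exposure lasts four days before antibody staining and flow analysis; 0% = DMSO wells and 100% = 5 µM fulvestrant positive control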). The following applies: ER-HoxA9 marrow cells, stronger effect = higher value, normalized: vehicle 0, fulvestrant 100.
For test [16], the target named is Beta-2 adrenergic receptor (Homo sapiens) (UniProt P07550). Put plainly: beta2AR agonists driving receptor internalization, pilot screen, cell-based, FAP fluorogen, flow cytometry, validation set (AID 504459;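 active means percent response above 42, roughly 3 SD of non-fluorescent test compounds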;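 further: agonist-driven loss of surface beta2AR via internalization measured by FAP dye flow cytometry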). Particulars: Am2.2-beta2AR cells, FAP surface receptor flow cytometry; at 10 µM; stronger effect = higher value.
Sequence of Beta-2 adrenergic receptor (Homo sapiens) (P07550 whole entry, looked up): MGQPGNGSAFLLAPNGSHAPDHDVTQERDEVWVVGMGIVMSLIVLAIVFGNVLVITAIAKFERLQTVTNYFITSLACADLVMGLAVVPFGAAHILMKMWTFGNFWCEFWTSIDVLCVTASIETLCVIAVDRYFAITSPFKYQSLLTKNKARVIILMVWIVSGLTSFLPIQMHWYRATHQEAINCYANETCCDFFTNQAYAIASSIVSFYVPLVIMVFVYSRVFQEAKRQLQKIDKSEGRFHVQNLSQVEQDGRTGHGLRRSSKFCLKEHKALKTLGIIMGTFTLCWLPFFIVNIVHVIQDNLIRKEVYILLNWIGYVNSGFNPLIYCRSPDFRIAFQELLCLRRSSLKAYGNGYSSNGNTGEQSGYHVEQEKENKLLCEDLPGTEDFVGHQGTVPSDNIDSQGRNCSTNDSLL

Records with an inconclusive call do not appear. The source made the active and inactive calls.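 How the source made its calls, unless noted: active means binding below the plate cutoff, the plate median minus 3 SD, with a reading above zero; inconclusive means below the plate cutoff but reading exactly zero; inactive means the rest.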

Data on five compounds can be found in PubChem BioAssay.

Sequence of AP-2 complex subunit beta (Homo sapiens) (P63010 whole entry, looked up, the tested form may be a part, one chain of several): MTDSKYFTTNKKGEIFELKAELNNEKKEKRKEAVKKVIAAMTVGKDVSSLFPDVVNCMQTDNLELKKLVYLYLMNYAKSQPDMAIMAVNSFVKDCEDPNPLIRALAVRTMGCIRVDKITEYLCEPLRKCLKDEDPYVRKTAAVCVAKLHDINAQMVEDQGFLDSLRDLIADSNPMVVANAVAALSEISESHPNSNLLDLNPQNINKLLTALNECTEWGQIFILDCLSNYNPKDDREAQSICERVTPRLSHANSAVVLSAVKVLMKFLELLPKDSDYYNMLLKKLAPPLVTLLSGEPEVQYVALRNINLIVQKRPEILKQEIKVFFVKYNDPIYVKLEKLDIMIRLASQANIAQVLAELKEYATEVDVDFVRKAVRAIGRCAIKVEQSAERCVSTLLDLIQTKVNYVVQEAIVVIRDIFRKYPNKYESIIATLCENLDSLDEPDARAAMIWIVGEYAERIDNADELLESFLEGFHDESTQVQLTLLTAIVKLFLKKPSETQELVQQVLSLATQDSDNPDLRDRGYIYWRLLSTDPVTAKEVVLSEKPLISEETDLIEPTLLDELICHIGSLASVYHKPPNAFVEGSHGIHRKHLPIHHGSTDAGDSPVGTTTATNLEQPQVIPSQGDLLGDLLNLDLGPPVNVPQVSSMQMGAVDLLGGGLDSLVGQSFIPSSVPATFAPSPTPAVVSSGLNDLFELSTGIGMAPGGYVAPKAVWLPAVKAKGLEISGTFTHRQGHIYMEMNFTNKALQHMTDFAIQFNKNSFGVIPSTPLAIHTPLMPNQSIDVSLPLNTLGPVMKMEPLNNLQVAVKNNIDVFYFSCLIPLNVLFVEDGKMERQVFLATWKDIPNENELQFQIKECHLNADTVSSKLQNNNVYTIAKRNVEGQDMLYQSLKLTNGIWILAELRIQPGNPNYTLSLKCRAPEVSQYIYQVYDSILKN

`COC(=O)c1ccccc1OCCOCCOc1cccc2ccc(C)nc12`: the percent of DMSO control GFP in [1] is 106% (inactive). In addition, the GFP response vs DMSO in test [2] was 103% (inactive); in test [4], 90.3% (inactive). In addition, the percent response of DMSO control in [3] is 99.8% (inactive). The GFP response, % of DMSO in test [5] is 100% (inactive). The compound further showed a double positive events in test [6] of 49.8%. Also, the vesicle binding response in test [6] is 145% (inactive). The inhibition was 14.7% (inactive) in [7], -2.13% (inactive) in test [10] and 9% (inactive) in test [14]. The superoxide response (% of plate) in test [8] was 116% (inactive). Further, the aptamer binding inhibition in [9] is 2% (inactive). Besides, the response in test [11] was 4.14% (inactive). Also, in test [12], the binding (% of control) was 103% (inactive). Further, in test [13], the efflux inhibition (fraction of control) was -0.05 (inactive). For the same compound, the differentiation response in [15] is -13.1% (inactive).

As to `CC(C)c1ccccc1OCCNC(=S)NC(=O)c1cccnc1`, in test [1], the percent of DMSO control GFP is 98.2% (inactive). The GFP response vs DMSO was 97.4% (inactive) in test [2] and 96.5% (inactive) in test [4]. Also, the percent response of DMSO control in [3] is 92% (inactive). Besides, the GFP response, % of DMSO in test [5] is 96.3% (inactive). In [6], this compound gave a double positive events of 62.4%. Moreover, the vesicle binding response in test [6] was 185% (inactive). Besides, the figures for the inhibition in test [7] and in [14] were 22.8% (inactive) and 3% (inactive), respectively. The superoxide response (% of plate) in [8] is 105% (inactive). Besides, the aptamer binding inhibition in test [9] was -3% (inactive). For the same compound, the response is 4.29% (inactive) in [16] and -2.54% (inactive) in test [11]. Besides, the binding (% of control) in [12] is 99.7% (inactive). For the same compound, the efflux inhibition (fraction of control) in test [13] was 1.3 (active). In addition, the differentiation response in [15] is 100% (active).

In the case of `CC1(C)OC2OC(C(=O)N/N=C/c3ccccc3F)C3OC(C)(C)OC3C2O1` (stereo not given), the percent of DMSO control GFP in test [1] is 100% (inactive). Moreover, the figures for the GFP response vs DMSO in [2] and in [4] were 106% (inactive) and 101% (inactive), respectively. Further, the percent response of DMSO control in test [3] is 97.9% (inactive). Further, the GFP response, % of DMSO in [5] was 101% (inactive). In addition, the double positive events in test [6] was found to be 53.1%. In test [6], the vesicle binding response is 164% (inactive). Besides, the values for the inhibition in test [7], in test [10] and in test [14] were 12.8% (inactive), 0.54% (inactive) and 9% (inactive), respectively. In test [8], the superoxide response (% of plate) is 103% (inactive). The aptamer binding inhibition in test [9] is 1% (inactive). Further, the response in test [11] was 1.25% (inactive). Besides, in test [12], the binding (% of control) was 96.5% (inactive). Also, in test [13], the efflux inhibition (fraction of control) is 0.52 (active). Further, the differentiation response in [15] is -13.1% (inactive).

Regarding `CN1CCC(=C2c3ccccc3CC(=O)c3sccc32)CC1`, in [1], the percent of DMSO control GFP was 101% (inactive). The GFP response vs DMSO was 101% (inactive) in test [2] and 94.8% (inactive) in [4]. Moreover, in test [3], the percent response of DMSO control is 108% (inactive). The GFP response, % of DMSO in [5] was 101% (inactive). Also, the double positive events in test [6] stood at 62.4%. In addition, the vesicle binding response in test [6] is 136% (inactive). Besides, the inhibition in [7] was -3.77% (inactive); in test [10], -10.2% (inactive); in test [14], 4% (inactive). The superoxide response (% of plate) in [8] was 96.5% (inactive). The aptamer binding inhibition in test [9] is -2% (inactive). For the same compound, the results for the response in test [16] and in test [11] were 11.7% (inactive) and 1.45% (inactive), respectively. In test [12], the binding (% of control) is 105% (inactive). In [15], the differentiation response is -14.8% (inactive).

`O=C1OCCN1/N=C/c1ccc([N+](=O)[O-])o1`: in test [1], the percent of DMSO control GFP was 103% (inactive). The GFP response vs DMSO in test [2] is 103% (inactive); in test [4], 111% (inactive). The percent response of DMSO control in [3] is 109% (inactive). Moreover, the GFP response, % of DMSO in test [5] is 102% (inactive). This compound came in with a double positive events in test [6] of 48.6%. Also, the vesicle binding response in [6] was 157% (inactive). The inhibition in [7] was 3.49% (inactive); in test [10], 3.09% (inactive); in test [14] it was 4% (inactive). In addition, in [8], the superoxide response (% of plate) is 124% (inactive). The aptamer binding inhibition in test [9] is -2% (inactive). In addition, the response in test [11] was 8.6% (inactive). In [12], the binding (% of control) is 104% (inactive). Besides, the efflux inhibition (fraction of control) in [13] is 0.06 (inactive). Besides, the differentiation response in test [15] was -16.4% (inactive).
